Assay results from PubChem BioAssay AID1159580 (chemical genetic matrix, 2015).
“And” between values parts separate entries of the source, which are not always exact repeats. Identical values can stand only once. Out of some 5,500 compounds screened, about 2,000 (36%) were called active. Inconclusive results (about 18%) are left out. No stated cut-off is given here; in the data, active means normalized growth mostly below about 0.91 (no sharp cut-off); inconclusive means no clear call, values can overlap the other calls; inactive means mostly above about 0.92. The list shows a part of the results.

Experiment: chemical genetic growth profiling, strain panel (AID 1159580);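 further: tested at 20 µM; growth read once vehicle control cultures reached saturation at 30 °C; 1 = growth at the plate median or of vehicle wells; lower values mean less growth of the strain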
Details: S. cerevisiae deletion strains, growth OD

Measured: normalized growth

CC(=O)NCc1c(I)c(NC(C)=O)c(I)c(C(=O)O)c1I
inactive: locus YAL013W, strain DEP1, hits give low values 0.997 | locus YAL021C, strain ccr4, hits give low values 0.989 | locus YAL026C, strain drs2, hits give low values 0.997 | locus YAL030W, strain snc1, hits give low values 1 | locus YBL061C, strain skt5, hits give low values 0.994 | locus YBR009C, strain hhf1, hits give low values 0.991 | locus YBR021W, strain FUR4, hits give low values 1.02 | locus YBR023C, strain chs3, hits give low values 0.993 | locus YBR171W, strain sec66, hits give low values 0.995 | locus YBR229C, strain ROT2, hits give low values 0.999 | locus YBR231C, strain swc5, hits give low values 1 | locus YBR279W, strain paf1, hits give low values 0.989 | locus YCL011C, strain gbp2, hits give low values 1 | locus YCL016C, strain dcc1, hits give low values 0.993 | locus YCL029C, strain bik1, hits give low values 0.982 | locus YCL061C, strain MRC1, hits give low values 0.983 | locus YCL069W, strain vba3, hits give low values 1 | locus YCR088W, strain abp1, hits give low values 1 | locus YDL005C, strain med2, hits give low values 1 | locus YDL035C, strain GPR1, hits give low values 1.01 | locus YDL040C, strain nat1, hits give low values 1 | locus YDL074C, strain BRE1, hits give low values 0.982 | locus YDL101C, strain DUN1, hits give low values 0.991 | locus YDL134C, strain PPH21, hits give low values 0.999 | locus YDL185W, strain tfp1, hits give low values 0.959 | locus YDL192W, strain arf1, hits give low values 0.99 | locus YDR001C, strain nth1, hits give low values 1.01 | locus YDR069C, strain doa4, hits give low values 0.999 | locus YDR101C, strain arx1, hits give low values 0.996 | locus YDR137W, strain rgp1, hits give low values 1.01 | locus YDR150W, strain NUM1, hits give low values 0.995 | locus YDR159W, strain sac3, hits give low values 0.99 | locus YDR162C, strain NBP2, hits give low values 0.997 | locus YDR195W, strain ref2 0.989 | locus YDR297W, strain sur2, hits give low values 0.995 | locus YDR318W, strain mcm21, hits give low values 0.984 | locus YDR334W, strain swr1, hits give low values 0.999 | locus YDR335W, strain msn5, hits give low values 1.01 | locus YDR388W, hits give low values 0.998 | locus YDR392W, strain spt3, hits give low values 0.957 | locus YDR502C, strain sam2, hits give low values 1 | locus YEL003W, strain gim4, hits give low values 1.01 | locus YEL037C, strain rad23, hits give low values 1 | locus YEL061C, strain CIN8 (second series), hits give low values 1 | locus YEL061C, strain CIN8, hits give low values 0.997 | locus YER015W, strain faa2, hits give low values 0.987 | locus YER016W, strain bim1, hits give low values 1 | locus YER110C, hits give low values 0.996 | locus YER111C, strain swi4, hits give low values 0.994 | locus YER155C, strain BEM2 (second series), hits give low values 1.01 | locus YER155C, strain BEM2, hits give low values 0.998 | locus YER167W, strain BCK2, hits give low values 1 | locus YFR010W, strain ubp6, hits give low values 0.998 | locus YGL078C, strain dbp3, hits give low values 1 | locus YGL086W, strain mad1, hits give low values 1.02 | locus YGL167C, strain pmr1, hits give low values 0.992 | locus YGL173C, strain kem1, hits give low values 0.995 | locus YGL227W, strain vid30, hits give low values 1 | locus YGL240W, strain doc1, hits give low values 0.986 | locus YGL248W, strain PDE1, hits give low values 1.01 | locus YGL253W, strain hxk2, hits give low values 0.996 | locus YGR078C, strain PAC10, hits give low values 1 | locus YGR135W, strain pre9, hits give low values 0.997 | locus YGR229C, strain SMI1, hits give low values 1 | locus YGR252W, strain gcn5, hits give low values 1.16 | locus YHR013C, strain ard1, hits give low values 0.997 | locus YHR027C, strain rpn1, hits give low values 1.01 | locus YHR030C, strain SLT2, hits give low values 0.996 and 1.01 | locus YHR079C, strain IRE1 (second series), hits give low values 0.992 | locus YHR079C, strain IRE1, hits give low values 1.02 | locus YHR094C, strain hxt1, hits give low values 0.98 | locus YHR129C, strain ARP1, hits give low values 0.997 | locus YHR142W, strain chs7, hits give low values 1.02 | locus YHR200W, strain rpn10, hits give low values 0.988 | locus YIL066C, strain RNR3, hits give low values 1 | locus YIL073C, strain SPO22, hits give low values 0.986 | locus YIL125W, strain kgd1, hits give low values 0.99 | locus YIR030C, strain dcg1, hits give low values 0.993 | locus YJL092W, strain hpr5, hits give low values 0.998 | locus YJL095W, strain BCK1 (second series), hits give low values 1 | locus YJL095W, strain BCK1, hits give low values 0.98 and 1.02 | locus YJL115W, strain asf1, hits give low values 0.993 | locus YJL129C, strain trk1, hits give low values 0.995 | locus YJL134W, strain LCB3, hits give low values 1 | locus YJL154C, strain vps35, hits give low values 1 | locus YJL164C, strain tpk1, hits give low values 0.996 | locus YJL166W, strain qcr8, hits give low values 0.991 | locus YJL168C, strain set2, hits give low values 0.992 | locus YJL187C, strain SWE1 (second series), hits give low values 0.987 | locus YJL187C, strain SWE1, hits give low values 1.02 | locus YJR043C, strain POL32, hits give low values 0.982 | locus YJR066W, strain TOR1, hits give low values 0.974
